Activity calls are given as the source filed them. How the source made its calls: active means hit-call score of the fitted dose curve at least 0.9, where 1 is the maximum; inactive means score below 0.9.
How the values were obtained:
[1] = APR_HepG2_NuclearSize_72hr: Apredica 72-hour HepG2 Assay for Nuclear Size (AID 2282925); conditions: high-content imaging, actives raise or lower the signal
How it was run: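 HepG2 cells were exposed to compounds at ten concentrations from 0.39 to 200 uM (duplicate, 0.5% DMSO final) for 72 hr. After fixation in 3.7% formaldehyde, nuclei were stained with Hoechst 33342 (2 ug/mL) and imaged at 20x.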

[2] = ATG_CRE_CIS: Attagene CIS-FACTORIAL HepG2 Assay for human cAMP Responsive Element (CRE) binding protein 3 (AID 2282926); conditions: HepG2 CRE cis-reporter, Attagene multiplexed mRNA; actives raise or lower the signal
How it was run: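 HepG2 cells transiently transfected with cis-element-driven multiple reporter transcription units; CRE reporter mRNA measured 24 h after dosing by RT-PCR, 6-FAM labelling, HpaI digestion and capillary electrophoresis. Bidirectional fit versus DMSO baseline.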

[3] = biological target: CCAAT/enhancer-binding protein beta (Homo sapiens) (UniProt P17676); experiment: ATG_C_EBP_CIS: Attagene CIS-FACTORIAL HepG2 Assay for human CCAAT/Enhancer Binding Protein (C/EBP) beta (AID 2282927); conditions: HepG2 Attagene cis-factorial transcription factor reporter; actives raise or lower the signal
How it was run: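 Following a 24 h incubation with test chemical, transfected HepG2 cells yielded RNA whose reporter transcripts were quantified by RT-PCR and fluorescent capillary electrophoresis, with DMSO serving as baseline for bidirectional fitting.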

[4] = ATG_CMV_CIS: Attagene CIS-FACTORIAL HepG2 Assay for human CMV (Internal Marker) (AID 2282928); conditions: HepG2 CMV promoter reporter, transcription factor profiling; actives raise or lower the signal;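 further: endpoint acts as a background internal control marker rather than a target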
How it was run: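 After transient transfection of HepG2 with reporter transcription units driven by cis-regulatory promoters, cells receive test chemical for 24 h. Labeled reporter amplicons, digested with HpaI, are sized and quantified by capillary electrophoresis against DMSO.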

[5] = ATG_DR4_LXR_CIS: Attagene CIS-FACTORIAL HepG2 Assay for human Liver X Receptor (LXR), DR4 submotif (AID 2282929); conditions: HepG2 Attagene DR4 cis-reporter, mRNA transcription; actives raise or lower the signal
How it was run: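 Transiently transfected HepG2 liver cells; cis-regulated reporters; 24 h dosing. RT-PCR plus CE read-out of reporter mRNA. DMSO baseline, bidirectional curve fitting.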

[6] = biological target: Aryl hydrocarbon receptor (Homo sapiens) (UniProt P35869); experiment: ATG_Ahr_CIS: Attagene CIS-FACTORIAL HepG2 Assay for human Aryl Hydrocarbon Receptor (Ahr) (AID 2282930); conditions: HepG2 AhR cis-factorial reporter transcription; actives raise or lower the signal
How it was run: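 Values derive from bidirectional fitting against DMSO negative control. Underlying signal: cis-element reporter mRNA in transiently transfected HepG2, harvested 24 h post-dose and measured by RT-PCR plus capillary electrophoresis.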

[7] = ATG_AP_1_CIS: Attagene CIS-FACTORIAL HepG2 Assay for human Activator Protein 1 (AP-1) (AID 2282931); conditions: HepG2 Attagene cis-factorial AP-1 reporter mRNA; actives raise or lower the signal
How it was run: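 We transfected HepG2 cells transiently with a set of cis-regulated reporter transcription units, dosed them for 24 h, and quantified reporter mRNA via RT-PCR and capillary electrophoresis, scoring gain or loss of signal relative to DMSO.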

[8] = ATG_AP_2_CIS: Attagene CIS-FACTORIAL HepG2 Assay for human Activator Protein 2 (AP-2) (AID 2282932); conditions: HepG2 AP-2 cis-reporter, Attagene transcription factor profiling; actives raise or lower the signal
How it was run: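 Bidirectional curve fitting against DMSO was applied to reporter mRNA signals from HepG2 cells 24 h after dosing. Cis-promoter reporter units, transiently transfected, were read by RT-PCR plus capillary electrophoresis.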

[9] = ATG_BRE_CIS: Attagene CIS-FACTORIAL HepG2 Assay for human Bone Morphogenetic Protein (BMP) Response Element (BRE) (AID 2282933); conditions: HepG2 BMP response element reporter, Attagene transcription factor profiling; actives raise or lower the signal
How it was run: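 Endogenous transcription factor activity read in transiently transfected HepG2 cells after 24 h chemical exposure. Bidirectional curve fitting against DMSO; readout is reporter transcript level by RT-PCR with capillary electrophoresis of labelled products.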

[10] = biological target: Retinoic acid receptor alpha (Homo sapiens) (UniProt P10276); experiment: ATG_DR5_RAR_CIS: Attagene CIS-FACTORIAL HepG2 Assay for human Retinoic Acid Receptor Alpha (RARE), DR5 submotif (AID 2282934); conditions: HepG2 Attagene cis-factorial RARE DR5 reporter, mRNA; actives raise or lower the signal
How it was run: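 Endpoint fitted in both directions relative to DMSO as negative control. It reflects DR5 cis-element reporter mRNA induction in transiently transfected HepG2 cells, measured 24 h after dosing through RT-PCR and fluorescent capillary electrophoresis.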

[11] = biological target: Transcription factor E2F1 (Homo sapiens) (UniProt Q01094); experiment: ATG_E2F_CIS: Attagene CIS-FACTORIAL HepG2 Assay for human E2F Transcription Factor 1 (AID 2282935); conditions: HepG2 Attagene cis-reporter, E2F reporter RNA transcripts; actives raise or lower the signal
How it was run: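 Multiplexed cis-reporter assay: HepG2, transient transfection, 24 h dosing, mRNA quantitation by labeled RT-PCR and CE.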

[12] = ATG_E_Box_CIS: Attagene CIS-FACTORIAL HepG2 Assay for human Enhancer Box (E-box) (AID 2282936); conditions: HepG2 E-box cis-reporter transcription, actives raise or lower the signal
How it was run: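 Multiplexed CIS reporter system in transiently transfected HepG2 cells measures native transcription factor activity. Reporter RNA after 24 h exposure is profiled by RT-PCR-capillary electrophoresis.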

[13] = ATG_M_61_CIS: Attagene CIS-FACTORIAL HepG2 Assay for M61 Transcription Factor (Internal Marker) (AID 2282937); conditions: HepG2 Attagene CIS-FACTORIAL M61 internal marker reporter; actives raise or lower the signal
How it was run: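 Multiplexed reporter mRNA assay, HepG2 human hepatoma cells, 24 h treatment. Signal: FAM-labelled, HpaI-digested RT-PCR fragments by CE. Fit: bidirectional, baseline DMSO.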

[14] = ATG_EGR_CIS: Attagene CIS-FACTORIAL HepG2 Assay for human Early Growth Response 1 (EGR1) (AID 2282938); conditions: HepG2 Attagene CIS-FACTORIAL EGR reporter mRNA; actives raise or lower the signal
How it was run: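 Multiplexed cis-reporter system in human hepatoma HepG2 cells, transiently transfected. Cells are dosed for 24 h; reporter transcripts are amplified, fluorescently tagged and sized by capillary electrophoresis, with DMSO as negative control.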

[15] = ATG_M_19_CIS: Attagene CIS-FACTORIAL HepG2 Assay for M19 Transcription Factor (Internal Marker) (AID 2282939); conditions: HepG2 Attagene CIS-FACTORIAL M19 internal marker reporter; actives raise or lower the signal
How it was run: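 Internal marker readout, fitted in both directions against DMSO, from HepG2 cells carrying transfected cis-element reporter constructs; RT-PCR and capillary electrophoresis of reporter mRNA after 24 h exposure.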

[16] = ATG_ERE_CIS: Attagene CIS-FACTORIAL HepG2 Assay for Estrogen Response Element (ERE) (AID 2282940); conditions: HepG2 ERE cis-reporter, Attagene RNA transcript; actives raise or lower the signal
How it was run: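 After 24 h compound treatment, RNA from transfected HepG2 cells was reverse-transcribed, reporter cDNA PCR-amplified, FAM-labelled, HpaI-cut and resolved by capillary electrophoresis. ERE-driven cis reporter transcripts reflect endogenous factors; gain or loss scored against DMSO.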

[17] = ATG_Ets_CIS: Attagene CIS-FACTORIAL HepG2 Assay for human Erythroblast Transformation Specific (ETS) (AID 2282941); conditions: HepG2 ETS cis-reporter transcription, actives raise or lower the signal
How it was run: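 Human HepG2 hepatoma cells were transiently transfected with promoter-driven reporter constructs and treated for 24 hours. Reporter transcripts were quantified by RT-PCR with fluorescent primer extension; bidirectional curve fitting used DMSO as reference.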

[18] = biological target: Hepatocyte nuclear factor 3-beta (Homo sapiens) (UniProt Q9Y261); experiment: ATG_FoxA2_CIS: Attagene CIS-FACTORIAL HepG2 Assay for human Forkhead box A2 (FOXA2) (AID 2282942); conditions: HepG2 cis-reporter transcription factor activity, 24 h; actives raise or lower the signal
How it was run: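 Multiplexed cis-element reporter assay in transiently transfected HepG2. Twenty-four hours post-dosing, RNA was reverse-transcribed, amplified, FAM-labelled, HpaI-digested and separated by CE. Activity gain or loss relative to DMSO.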

[19] = ATG_FoxO_CIS: Attagene CIS-FACTORIAL HepG2 Assay for human Forkhead box O (FoxO) (AID 2282943); conditions: HepG2 Attagene cis-reporter, FoxO element, mRNA; actives raise or lower the signal
How it was run: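 Values reflect reporter mRNA induction or loss in HepG2 cells 24 h post-dosing, fitted bidirectionally with DMSO as negative control and baseline. Detection used RT-PCR and fluorescence capillary electrophoresis.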

[20] = ATG_GATA_CIS: Attagene CIS-FACTORIAL HepG2 Assay for human GATA Binding Protein (AID 2282944); conditions: HepG2 GATA cis-element reporter, Attagene multiplex mRNA; actives raise or lower the signal
How it was run: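 Reporter transcripts from a GATA cis-regulated unit, among multiplexed reporters in transfected HepG2 cells, were measured by RT-PCR with capillary electrophoresis after 24 h dosing. Induction or loss scored relative to DMSO.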

Chain of Transcription factor E2F1 (Homo sapiens) (Q01094 whole entry, looked up): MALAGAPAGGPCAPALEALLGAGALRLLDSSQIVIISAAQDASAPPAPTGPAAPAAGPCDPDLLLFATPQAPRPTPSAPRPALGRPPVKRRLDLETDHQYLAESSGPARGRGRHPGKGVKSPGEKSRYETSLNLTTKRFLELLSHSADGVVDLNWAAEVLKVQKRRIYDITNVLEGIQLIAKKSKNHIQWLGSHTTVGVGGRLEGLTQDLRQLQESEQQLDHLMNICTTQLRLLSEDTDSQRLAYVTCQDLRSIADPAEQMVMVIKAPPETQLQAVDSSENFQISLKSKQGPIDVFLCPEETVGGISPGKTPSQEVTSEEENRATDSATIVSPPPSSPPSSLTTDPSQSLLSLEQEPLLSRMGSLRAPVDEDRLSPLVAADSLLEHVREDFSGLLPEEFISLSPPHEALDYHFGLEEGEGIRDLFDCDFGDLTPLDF
Chain of Retinoic acid receptor alpha (Homo sapiens) (P10276 whole entry, looked up): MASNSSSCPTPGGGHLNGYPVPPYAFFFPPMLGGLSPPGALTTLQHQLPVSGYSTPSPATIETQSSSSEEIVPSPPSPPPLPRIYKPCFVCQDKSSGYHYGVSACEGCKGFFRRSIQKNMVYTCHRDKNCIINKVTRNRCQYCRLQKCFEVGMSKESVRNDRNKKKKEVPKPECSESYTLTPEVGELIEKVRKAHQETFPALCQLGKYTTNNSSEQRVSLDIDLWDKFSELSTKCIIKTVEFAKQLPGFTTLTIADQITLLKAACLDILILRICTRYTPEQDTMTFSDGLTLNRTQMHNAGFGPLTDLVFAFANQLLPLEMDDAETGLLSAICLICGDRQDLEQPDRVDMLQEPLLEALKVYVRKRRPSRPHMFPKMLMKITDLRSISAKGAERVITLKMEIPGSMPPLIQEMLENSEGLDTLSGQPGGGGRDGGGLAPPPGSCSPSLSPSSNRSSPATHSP
Chain of CCAAT/enhancer-binding protein beta (Homo sapiens) (P17676 whole entry, looked up): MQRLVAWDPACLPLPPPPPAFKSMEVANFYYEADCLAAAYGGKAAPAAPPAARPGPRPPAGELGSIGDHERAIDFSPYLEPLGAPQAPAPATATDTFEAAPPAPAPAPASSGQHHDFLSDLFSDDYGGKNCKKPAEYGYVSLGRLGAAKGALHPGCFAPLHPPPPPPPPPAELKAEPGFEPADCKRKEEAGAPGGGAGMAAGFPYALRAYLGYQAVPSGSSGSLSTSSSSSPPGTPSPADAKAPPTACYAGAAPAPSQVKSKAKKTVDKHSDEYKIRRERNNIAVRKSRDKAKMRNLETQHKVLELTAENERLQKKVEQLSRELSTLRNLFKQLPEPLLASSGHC
Chain of Hepatocyte nuclear factor 3-beta (Homo sapiens) (Q9Y261 whole entry, looked up): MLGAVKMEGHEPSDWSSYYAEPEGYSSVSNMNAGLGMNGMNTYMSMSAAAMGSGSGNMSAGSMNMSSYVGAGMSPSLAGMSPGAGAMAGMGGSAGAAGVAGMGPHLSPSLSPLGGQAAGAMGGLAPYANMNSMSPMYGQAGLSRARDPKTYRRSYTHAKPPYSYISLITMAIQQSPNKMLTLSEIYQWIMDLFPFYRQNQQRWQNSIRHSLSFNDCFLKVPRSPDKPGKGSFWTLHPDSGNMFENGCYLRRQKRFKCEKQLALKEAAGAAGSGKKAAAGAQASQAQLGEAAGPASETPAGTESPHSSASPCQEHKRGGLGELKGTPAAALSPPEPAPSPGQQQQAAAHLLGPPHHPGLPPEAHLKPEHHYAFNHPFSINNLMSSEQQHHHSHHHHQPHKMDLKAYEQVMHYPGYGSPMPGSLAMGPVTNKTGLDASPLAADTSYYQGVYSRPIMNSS
Chain of Aryl hydrocarbon receptor (Homo sapiens) (P35869 whole entry, looked up): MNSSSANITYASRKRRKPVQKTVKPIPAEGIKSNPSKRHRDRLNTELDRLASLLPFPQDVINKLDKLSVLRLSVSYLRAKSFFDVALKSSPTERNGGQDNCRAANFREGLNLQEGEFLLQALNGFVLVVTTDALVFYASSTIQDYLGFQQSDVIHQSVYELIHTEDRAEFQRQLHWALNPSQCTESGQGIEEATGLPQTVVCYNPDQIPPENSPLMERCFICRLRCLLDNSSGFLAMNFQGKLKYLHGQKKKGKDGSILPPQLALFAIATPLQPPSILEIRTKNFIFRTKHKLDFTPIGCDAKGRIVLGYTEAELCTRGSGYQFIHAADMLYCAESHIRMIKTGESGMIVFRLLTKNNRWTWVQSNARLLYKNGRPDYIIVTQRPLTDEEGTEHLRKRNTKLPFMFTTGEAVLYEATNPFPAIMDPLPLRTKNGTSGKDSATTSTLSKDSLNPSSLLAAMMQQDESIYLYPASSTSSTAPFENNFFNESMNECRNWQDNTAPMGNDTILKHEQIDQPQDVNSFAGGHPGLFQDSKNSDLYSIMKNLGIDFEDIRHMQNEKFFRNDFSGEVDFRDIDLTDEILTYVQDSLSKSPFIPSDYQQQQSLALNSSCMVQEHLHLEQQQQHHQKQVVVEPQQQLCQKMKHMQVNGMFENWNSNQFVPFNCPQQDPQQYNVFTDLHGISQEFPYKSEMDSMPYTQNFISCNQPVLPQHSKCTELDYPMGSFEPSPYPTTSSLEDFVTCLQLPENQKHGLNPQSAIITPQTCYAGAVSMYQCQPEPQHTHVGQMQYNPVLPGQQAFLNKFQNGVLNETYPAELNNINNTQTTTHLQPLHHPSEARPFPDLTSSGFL

## Cc1cccc(C)c1O
[1]
  outcome: inactive
[2]
  outcome: inactive
[3]
  outcome: inactive
[4]
  outcome: inactive
[5]
  outcome: inactive
[6]
  outcome: inactive
[7]
  outcome: inactive
[8]
  outcome: inactive
[9]
  outcome: inactive
[10]
  outcome: inactive
[11]
  outcome: inactive
[12]
  outcome: inactive
[13]
  outcome: inactive
[14]
  outcome: inactive
[15]
  outcome: inactive
[16]
  outcome: inactive
[17]
  outcome: inactive
[18]
  outcome: inactive
[19]
  outcome: inactive
[20]
  outcome: inactive

## Cc1cccc(Nc2cc(Cl)nc(SCC(=O)O)n2)c1C
[1]
  outcome: inactive
[2]
  outcome: inactive
[3]
  outcome: inactive
[4]
  outcome: inactive
[5]
  outcome: inactive
[6]
  outcome: inactive
[7]
  outcome: inactive
[8]
  outcome: inactive
[9]
  outcome: inactive
[10]
  outcome: inactive
[11]
  outcome: inactive
[12]
  outcome: inactive
[13]
  outcome: inactive
[14]
  outcome: inactive
[15]
  outcome: inactive
[16]
  outcome: inactive
[17]
  outcome: inactive
[18]
  outcome: inactive
[19]
  outcome: inactive
[20]
  outcome: inactive

## Oc1ccc2c(c1)OC[C@@H](N1CCC(O)(c3ccc(F)cc3)CC1)[C@H]2O
[1]
  outcome: inactive
[2]
  outcome: inactive
[3]
  outcome: inactive
[4]
  outcome: inactive
[5]
  outcome: inactive
[6]
  AC50: 50 µM (active)
[7]
  outcome: inactive
[8]
  outcome: inactive
[9]
  AC50: 62.1 µM (active)
[10]
  outcome: inactive
[11]
  outcome: inactive
[12]
  outcome: inactive
[13]
  outcome: inactive
[14]
  AC50: 50 µM (active)
[15]
  outcome: inactive
[16]
  outcome: inactive
[17]
  outcome: inactive
[18]
  outcome: inactive
[19]
  outcome: inactive
[20]
  outcome: inactive

## COc1ccc(S(=O)(=O)N2C(=O)[C@@](c3ccccc3OC)(N3C[C@H](O)C[C@H]3C(=O)N(C)C)c3cc(Cl)ccc32)c(OC)c1
[1]
  AC50: 130 µM (active)
[2]
  AC50: 87.9 µM (active)
[3]
  outcome: inactive
[4]
  outcome: inactive
[5]
  AC50: 26.1 µM (active)
[6]
  AC50: 29.9 µM (active)
[7]
  AC50: 27.6 µM (active)
[8]
  outcome: inactive
[9]
  AC50: 55.5 µM (active)
[10]
  outcome: inactive
[11]
  outcome: inactive
[12]
  outcome: inactive
[13]
  outcome: inactive
[14]
  AC50: 36.7 µM (active)
[15]
  outcome: inactive
[16]
  outcome: inactive
[17]
  AC50: 83.5 µM (active)
[18]
  AC50: 132 µM (active)
[19]
  outcome: inactive
[20]
  outcome: inactive

## CCOC(=O)CCC(=O)OCC
[1]
  outcome: inactive
[2]
  outcome: inactive
[3]
  outcome: inactive
[4]
  outcome: inactive
[5]
  outcome: inactive
[6]
  AC50: 75.7 µM (active)
[7]
  outcome: inactive
[8]
  outcome: inactive
[9]
  outcome: inactive
[10]
  outcome: inactive
[11]
  outcome: inactive
[12]
  outcome: inactive
[13]
  outcome: inactive
[14]
  outcome: inactive
[15]
  outcome: inactive
[16]
  outcome: inactive
[17]
  outcome: inactive
[18]
  outcome: inactive
[19]
  outcome: inactive
[20]
  outcome: inactive

## Nc1ccccc1N
[1]
  outcome: inactive
[2]
  AC50: 72.5 µM (active)
[3]
  AC50: 54.2 µM (active)
[4]
  AC50: 24.2 µM (active)
[5]
  outcome: inactive
[6]
  AC50: 1.41 µM (active)
[7]
  AC50: 15.7 µM (active)
[8]
  outcome: inactive
[9]
  AC50: 5.4 µM (active)
[10]
  outcome: inactive
[11]
  outcome: inactive
[12]
  outcome: inactive
[13]
  outcome: inactive
[14]
  AC50: 53.8 µM (active)
[15]
  outcome: inactive
[16]
  outcome: inactive
[17]
  outcome: inactive
[18]
  outcome: inactive
[19]
  outcome: inactive
[20]
  outcome: inactive

## CCNc1cccc(C)c1
[1]
  outcome: inactive
[2]
  outcome: inactive
[3]
  outcome: inactive
[4]
  outcome: inactive
[5]
  outcome: inactive
[6]
  outcome: inactive
[7]
  outcome: inactive
[8]
  outcome: inactive
[9]
  outcome: inactive
[10]
  outcome: inactive
[11]
  outcome: inactive
[12]
  outcome: inactive
[13]
  outcome: inactive
[14]
  outcome: inactive
[15]
  outcome: inactive
[16]
  outcome: inactive
[17]
  outcome: inactive
[18]
  outcome: inactive
[19]
  outcome: inactive
[20]
  outcome: inactive

Source: PubChem BioAssay (EPA / NIEHS)
